Screening data as filed in PubChem BioAssay.
A selection: hits, their analogues and other compounds. The true share with any hit is near 3.2%.
TsaE inh: qHTS Assay for Inhibitors of YjeE. 71,000 compounds, 0.05% hits. purified YjeE enzyme, qHTS inhibition assay. Potency, µM
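Fluorescence polarization of a BODIPY Texas Red–ADP probe (2 uM) bound to purified YjeE (10 uM) was read after 15 min room-temperature incubation with compounds. Loss of polarization marks inhibitors; ADP serves as titrated control.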
TSHR ag: qHTS Assay for Agonists of the Thyroid Stimulating Hormone Receptor; Thyrotropin receptor (Homo sapiens), P16473; HEK293-CNG-TSHR cells (CNG channel as cAMP sensor), membrane potential dye, cAMP; Potency, µM (doses to about 57.1 µM), hits mostly activators; 73,000 compounds, 0.48% hits; AID 926, 2007; active = well fitted activation curve with a large enough effect in the main read-out, with a control signal flat, not every such curve was filed as active; inconclusive = small, poorly fitted or top-dose-only effect, or a change in a side signal; inactive = no such curve, though single readings can be large or run the other way; reference of the percent scale not stated here;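 note: the control signal comes from parental cells without the receptor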
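HEK 293 cells stably expressing TSHR and a cAMP-gated CNG channel; parental CNG-only cells as counterscreen. Cells preloaded 60 min with membrane potential dye plus 100 uM RO 20-1724, then compound 30 min; fluorescence read at 590 nm.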
BRCT PPI green: qHTS Assay for Inhibitors of BRCT-Phosphoprotein Interaction (Green Fluorophore); BRCA1 BRCT-phosphopeptide binding, green fluorescence polarization; Potency, µM (highest dose often 76.9 µM), most hits filed as inhibitors; Breast cancer type 1 susceptibility protein (Homo sapiens), P38398; AID 875, 2007; 75,000 compounds, 0.05% hits
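Compounds were incubated for 12 min at room temperature with a complex of 100 nM fluorescein-tagged pBACH1 decapeptide and 250 nM His-tagged BRCT protein. Buffer was phosphate pH 7.3 with EDTA, DTT and Tween 20. Disruption of binding lowers the polarization signal.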
HEK293 cAMP cs: qHTS Assay for Agonists of the Thyroid Stimulating Hormone Receptor: Activators of Intracellular cAMP Concentrations in Parental HEK 293; parental HEK293 CNG cAMP sensor, membrane potential fluorescence; Potency, µM (highest dose often 57.1 µM), usual class: activators; 73,000 compounds, 2.5% hits; note: nearly all actives have a fitted effect of over 55% in size
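Parental HEK 293 cells stably expressing a cAMP-gated CNG channel were loaded with membrane potential dye containing 100 uM RO 20-1724 for 60 min. Compound added for 30 min; depolarization read as fluorescence intensity at 590 nm.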
BRCT inh red: qHTS Assay for Inhibitors of BRCT-Phosphoprotein Interaction (Red Fluorophore) | Breast cancer type 1 susceptibility protein (Homo sapiens), P38398 | BRCT-phosphopeptide binding, red fluorescence polarization | Potency, µM (titrated, usually from 76.9 µM), usual class: inhibitors | 75,000 compounds, 0.03% hits
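Fluorescence polarization: 100 nM His-tagged BRCA1 BRCT with 100 nM TAMRA-labelled phospho-BACH1 decapeptide, phosphate buffer pH 7.3 with 150 mM NaCl, DTT, 0.01% Tween 20; 12 min RT. Binding inhibition seen as FP decrease.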
Pol III holo inh: qHTS Assay for Inhibitors of DNA Polymerase III Holoenzyme System; reconstituted DNA polymerase III holoenzyme replication, biochemical; Potency, µM (highest dose often 57.1 µM); 71,000 compounds, 0.25% hits
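Reconstituted *E. coli* holoenzyme (0.35 nM Pol III, 1 nM beta, 154 nM SSB, 2 nM primase) was preincubated with compound for 15 min at RT. Synthesis on 1.4 nM ssM13Gori ran 35 min, then was stopped with PicoGreen/EDTA and read as dsDNA fluorescence.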
Large screens that a line does not name were inactive; ! = not active in a repeat. Unless noted, calls come from the whole dose curve; as a rule, active = well fitted curve in the direction sought with a large enough effect; inconclusive = small, poorly fitted or top-dose-only effect, or another doubt; inactive = no such curve, though single readings can be large; an effect the other way counts as inactive or inconclusive.

COc1ccc(NC(=O)N2CC3(CCNCC3)C2)cc1	none
O=C(NCc1ccc2c(c1)OCO2)c1ccc2snnc2c1	TSHR ag inconclusive, HEK293 cAMP cs 7.9µM
Nc1ncnc2c1ncn2[C@@H]1CCCO1	none
COc1ccccc1-n1c(SC)nc(O)cc1=O	TSHR ag inconclusive, HEK293 cAMP cs 32µM
COc1ccc(C)cc1NC(=O)CN1CCN(c2ccccc2F)CC1	TSHR ag inconclusive, HEK293 cAMP cs 16µM
CCOC(=O)CSc1nc2c(sc3ccccc32)c(=O)n1CCCN1CCOCC1	TSHR ag inconclusive, HEK293 cAMP cs 13µM
O=C1C2=C(Nc3ccccc3SC2c2ccco2)c2ccccc21 (configuration not stated)	TSHR ag 2µM
O=C1CCCCC1Sc1nnc(Cc2cccs2)n1CCc1ccccc1 (configuration not stated)	TSHR ag inconclusive, HEK293 cAMP cs 10µM
COc1cc(NC(=O)Cc2ccc(Cl)cc2)ccc1NC(=O)c1ccco1	none
Cc1noc(C)c1COC(=O)c1ccccc1Oc1ccccc1	TSHR ag inconclusive, HEK293 cAMP cs 31.6µM
O=C(O)c1cc(S(=O)(=O)Nc2ccc(O)cc2)ccc1Cl	none (no result: TsaE inh, Pol III holo inh)
COc1cccc(Cn2c(=O)c(C)nc3cnc(Oc4cccc(Cl)c4)nc32)c1	TSHR ag inconclusive, HEK293 cAMP cs inconclusive
COc1c(-c2ccccc2)oc2c(ccc3occc32)c1=O	TSHR ag inconclusive, HEK293 cAMP cs 40µM
Cn1c(SCc2c(Cl)cccc2Cl)nnc1-c1cccs1	TSHR ag inconclusive, HEK293 cAMP cs 13µM
COc1ccc(C(C)=O)cc1COC(=O)c1cc(C)oc1C	TSHR ag inconclusive, HEK293 cAMP cs 25µM
COc1cccc(-c2nnc(SCC(=O)OC(C)C)n2Cc2ccco2)c1	TSHR ag inconclusive, HEK293 cAMP cs 16µM
O=C1c2ccccc2NC(c2ccco2)N1O (configuration not stated)	none
O=C(c1csnn1)N1CCC2(CC1)CCN(c1ccccc1)CC2	none
CCC(=O)[C@@H](c1ccccc1)c1ccccn1	none
O=C1C(SCCO)=C(SCCO)C(=O)c2ccccc21	TSHR ag inconclusive, HEK293 cAMP cs 25.1µM!, Pol III holo inh 31.6µM!
C=CCN=C1SC(C)C(=O)N1S(=O)(=O)c1ccccc1 (configuration not stated)	TSHR ag 3.2µM
C/C(N)=C(/C#N)C(=O)CSc1nnc(SCc2ccc(Cl)cc2)s1	TSHR ag inconclusive, HEK293 cAMP cs 32µM, Pol III holo inh inconclusive
Cc1ccc(C(=O)N2CCCC(c3nc4c(nnn4Cc4ccccc4)c(=O)[nH]3)C2)cc1 (configuration not stated)	TSHR ag inconclusive, HEK293 cAMP cs 25µM
O=C(CCN1CCN(c2ccc(Cl)cc2)CC1)Nc1ccccc1F	TSHR ag inconclusive, HEK293 cAMP cs 25µM
O=C(c1ccccc1C(=O)N1CCN(c2ccccc2F)CC1)N1CCN(c2ccccc2F)CC1	TSHR ag inconclusive, HEK293 cAMP cs 16µM
Cc1csc(SCC(=O)c2cc(C)n(Cc3cccs3)c2C)n1	TSHR ag inconclusive, HEK293 cAMP cs 16µM
Cc1ccc(CSc2nnc(-c3cccs3)n2C)cc1	none
CCCn1c(=O)c(C(=O)NCc2ccncc2)c(O)c2ccccc21	TSHR ag inconclusive, HEK293 cAMP cs inconclusive
CCN(CC)S(=O)(=O)c1cccc(-c2nnc(SCCOc3ccccc3)o2)c1	TSHR ag inconclusive, HEK293 cAMP cs 7.9µM
COc1ccc(NC(=O)N2CC[C@@]3(CCCN(C(=O)c4cccc(F)c4)C3)C2)cc1	none
Cc1ccc(-n2nnnc2SCC(N)=O)c(C)c1	none
CN1CCN(CN2C(=O)C3C4C=CC(C3C2=O)C2C3C(=O)N(CN5CCN(C)CC5)C(=O)C3C42)CC1 (configuration not stated)	none
COc1ccccc1-n1c(SCC(=O)NC(C)(C)C)nc(O)cc1=O	none
O=C(Nc1ccc(Cl)cc1)N1CCN(c2ccc3nnc(-c4ccc(F)cc4)n3n2)CC1	TSHR ag inconclusive, HEK293 cAMP cs 25µM (no result: TsaE inh, Pol III holo inh)
CCCC[C@@H]1C[C@H]1C(NC(=O)c1ccco1)c1ccccc1 (some centres not stated)	TSHR ag inconclusive, HEK293 cAMP cs 16µM
Cc1cc(C)c2nc(C(F)(F)F)nc(N3CC(C)OC(C)C3)c2c1 (configuration not stated)	TSHR ag inconclusive, HEK293 cAMP cs 25.1µM
CC(=O)Nc1ccccc1OCC(=O)c1cc(C)n(Cc2cccs2)c1C	TSHR ag inconclusive, HEK293 cAMP cs 10µM
Cc1nc2cnc(Oc3cccc(Cl)c3)nc2n(CCc2ccccc2)c1=O	TSHR ag inconclusive, HEK293 cAMP cs 3.2µM
Fc1ccc(-c2nnc3sc(C4COc5ccccc5O4)nn23)cc1 (configuration not stated)	TSHR ag inconclusive, HEK293 cAMP cs 25µM
Cc1cc2c(c(=O)n1C1CC1)C(c1cccc(Cl)c1)C(C#N)=C(N)O2 (configuration not stated)	TSHR ag inconclusive, HEK293 cAMP cs 3.2µM
CC(=O)c1cc2c(cc1NC(=O)CN1CCN(c3cccc(C(F)(F)F)c3)CC1)OCO2	TSHR ag inconclusive, HEK293 cAMP cs 16µM
N#CC(=NCCO)C1=C(O)c2ccccc2C1=O	none
O=C(NCCc1ccccc1)c1cnn2c(C(F)F)cc(C3CC3)nc12	TSHR ag inconclusive, HEK293 cAMP cs inconclusive
CC(=O)Nc1ccc(SCC(=O)c2cc(C)n(Cc3cccs3)c2C)cc1	TSHR ag inconclusive, HEK293 cAMP cs inconclusive
N#CCSc1nc2c(sc(=S)n2Cc2ccco2)c(=O)n1-c1ccc(F)cc1	TSHR ag inconclusive, HEK293 cAMP cs inconclusive
O=C(Cl)c1cccc([N+](=O)[O-])c1	TSHR ag inconclusive
CCCC[C@@H]1C[C@H]1C(NC(=O)c1ccccc1)c1ccccc1C(F)(F)F (some centres not stated)	TSHR ag inconclusive, HEK293 cAMP cs inconclusive
CCOc1ccc2c(ccc(/C=C\c3cc(C)c4cccnc4c3O)[n+]2C)c1	Pol III holo inh 3.2µM
O=C(Nc1ccccc1Cl)N1CCN(c2ccc3nnc(-c4ccccc4)n3n2)CC1	none
O=C(O)c1ccc(CNCc2ccccc2)cc1	none
CN(Cc1ccco1)c1nc(-c2ccccc2Cl)nc2ccccc12	none
COc1ccccc1CNc1cc(-c2cccnc2)ncn1	TSHR ag inconclusive, HEK293 cAMP cs inconclusive
